Results as given in PubChem BioAssay (NCATS).
Values joined by “and” are separate entries in the source; they are usually repeats but may differ in a detail not shown here. Equal entries are not always repeated. Inconclusive results are not listed. Active and inactive are the calls of the source. Unless noted, calls come from the whole dose curve.

Assays:
[1] = molecular target: Glucocorticoid receptor (Homo sapiens) (UniProt P04150); assay: qHTS assay for small molecule agonists of glucocorticoid receptor signaling (AID 588532; active = well fitted curve in the direction sought with a large enough effect in the signal ratio, with a control signal flat; the % refers to the signal ratio;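 note: 100% = dexamethasone at 0.1 µM and 0% = DMSO only wells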); conditions: HeLa MMTV-bla, beta-lactamase ratio, agonist, 18 h; activation: stronger effect = higher value, percent of dexamethasone control, DMSO zero
Glucocorticoid receptor (Homo sapiens), sequence (P04150 whole entry, looked up): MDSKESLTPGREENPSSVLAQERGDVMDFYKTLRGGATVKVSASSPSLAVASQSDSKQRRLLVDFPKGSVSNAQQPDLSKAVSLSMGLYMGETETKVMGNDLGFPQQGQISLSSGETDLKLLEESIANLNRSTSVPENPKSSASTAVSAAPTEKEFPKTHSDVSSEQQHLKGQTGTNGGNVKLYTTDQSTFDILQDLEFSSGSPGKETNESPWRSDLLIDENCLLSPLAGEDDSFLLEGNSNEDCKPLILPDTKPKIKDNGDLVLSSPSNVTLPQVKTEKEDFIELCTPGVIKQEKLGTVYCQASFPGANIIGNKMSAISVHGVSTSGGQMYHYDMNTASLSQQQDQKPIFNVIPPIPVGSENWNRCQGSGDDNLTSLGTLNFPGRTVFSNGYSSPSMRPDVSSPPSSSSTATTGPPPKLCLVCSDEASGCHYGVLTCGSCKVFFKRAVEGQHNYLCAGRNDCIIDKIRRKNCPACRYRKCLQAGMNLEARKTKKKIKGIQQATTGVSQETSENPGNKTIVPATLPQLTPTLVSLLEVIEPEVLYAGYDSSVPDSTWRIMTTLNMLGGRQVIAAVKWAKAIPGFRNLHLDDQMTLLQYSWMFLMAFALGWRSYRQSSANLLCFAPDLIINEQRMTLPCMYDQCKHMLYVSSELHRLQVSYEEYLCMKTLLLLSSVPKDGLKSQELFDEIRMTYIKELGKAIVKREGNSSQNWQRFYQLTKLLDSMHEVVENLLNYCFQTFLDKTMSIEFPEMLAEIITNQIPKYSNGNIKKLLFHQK
How it was run: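 Titration series, up to 92 uM, applied to GRE-bla HeLa cells for 18 h at 37 C. Detection by CCF4 FRET substrate after 2 h at RT.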

[2] = molecular target: Glucocorticoid receptor (Homo sapiens) (UniProt P04150); assay: qHTS assay for small molecule antagonists of glucocorticoid receptor signaling (AID 588533; active = well fitted inhibition curve with a large enough effect in the signal ratio, with a control signal flat, not every such curve was filed as active; the % refers to the signal ratio;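 note: cells stimulated with 2 nM dexamethasone as agonist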; note: potency is the fitted concentration of half-maximal effect)
How it was run: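 Antagonist-mode qHTS: compound titrations added to GRE-bla HeLa cells, then dexamethasone 2 nM final; 18 h, 37 C. CCF4 FRET fluorescence normalized to dexamethasone and DMSO; IC50 from Hill fit.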

[3] = qHTS assay for small molecule antagonists of peroxisome proliferator-activated receptor delta signaling (AID 588535; active = well fitted inhibition curve with a large enough effect in the signal ratio, with a control signal flat, not every such curve was filed as active; the % refers to the signal ratio;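 for max response: cells co-treated with a PPAR-delta agonist as stimulator during compound exposure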); conditions: HEK293T PPARd-UAS-bla, beta-lactamase FRET ratio, 18 h; 460 nm channel
How it was run: (§1)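 Reporter: UAS-bla under PPAR-delta response element, HEK293T host. Medium: 2% charcoal/dextran FBS. Dosing: titration, 18 hrs, 37 C. Detection: CCF4, 2 hrs RT, 405 ex/460 and 530 em.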

[4] = molecular target: Peroxisome proliferator-activated receptor delta (Homo sapiens) (UniProt Q03181); assay: as above
Peroxisome proliferator-activated receptor delta (Homo sapiens), sequence (Q03181 whole entry, looked up): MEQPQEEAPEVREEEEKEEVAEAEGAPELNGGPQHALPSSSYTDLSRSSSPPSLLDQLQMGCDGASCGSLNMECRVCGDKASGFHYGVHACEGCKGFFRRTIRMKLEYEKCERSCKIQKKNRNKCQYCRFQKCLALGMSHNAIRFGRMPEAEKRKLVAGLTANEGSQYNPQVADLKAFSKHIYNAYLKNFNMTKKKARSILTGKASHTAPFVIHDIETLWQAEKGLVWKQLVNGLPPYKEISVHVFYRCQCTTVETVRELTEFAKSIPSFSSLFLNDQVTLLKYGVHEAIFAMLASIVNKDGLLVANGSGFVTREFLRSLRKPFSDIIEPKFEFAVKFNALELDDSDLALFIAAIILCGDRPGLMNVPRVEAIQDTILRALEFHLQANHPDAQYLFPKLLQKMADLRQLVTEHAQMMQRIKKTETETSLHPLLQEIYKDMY
How it was run: as §1

[5] = qHTS assay for small molecule agonists of the antioxidant response element (ARE) signaling pathway (AID 651741; active = well fitted activation curve with a large enough effect in the signal ratio; the % refers to the signal ratio; note: potency is the fitted concentration of half-maximal effect; for activation: % of control where 0% means no effect)
How it was run: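 Compounds in DMSO are pinned onto HepG2 ARE-bla cells (2,000/well) that were preincubated 5 h; plates stay 16 h at 37 C, then beta-lactamase activity is detected with LiveBLAzer B/G substrate by fluorescence.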

[6] = qHTS assay for small molecule activators of the human pregnane X receptor (PXR) signaling pathway (AID 720659; call rule not given here; note: 0% is about no effect)
[7] = molecular target: Cytochrome P450 3A4 (Homo sapiens) (UniProt P08684); assay: qHTS Assay for Activators of Cytochrome P450 3A4 (AID 885; active = well fitted curve in the direction sought with a large enough effect; an effect the other way counts as inactive or inconclusive; note: nearly all actives have a fitted effect of over 65% in size)
Cytochrome P450 3A4 (Homo sapiens), sequence (P08684 whole entry, looked up): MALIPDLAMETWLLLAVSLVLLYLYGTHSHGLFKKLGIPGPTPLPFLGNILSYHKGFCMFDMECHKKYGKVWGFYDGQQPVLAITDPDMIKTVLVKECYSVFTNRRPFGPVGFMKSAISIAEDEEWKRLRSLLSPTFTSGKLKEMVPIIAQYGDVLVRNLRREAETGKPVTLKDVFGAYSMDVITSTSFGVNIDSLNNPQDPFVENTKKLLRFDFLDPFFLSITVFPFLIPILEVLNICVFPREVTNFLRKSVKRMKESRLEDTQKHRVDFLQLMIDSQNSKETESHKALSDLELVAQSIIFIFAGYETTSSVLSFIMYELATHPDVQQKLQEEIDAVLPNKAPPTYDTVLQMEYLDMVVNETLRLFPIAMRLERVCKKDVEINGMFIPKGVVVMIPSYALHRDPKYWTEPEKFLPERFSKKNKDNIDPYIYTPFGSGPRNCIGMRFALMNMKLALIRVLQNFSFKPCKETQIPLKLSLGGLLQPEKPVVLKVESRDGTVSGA
How it was run: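 20nM CYP3A4 + 25uM Luciferin-PPXE (=KM), 200mM KPO4; cpd 10 min RT; NADPH regen, 60 min RT; stop w/ detection buffer, 20 min; luminescence. Normalized to 57 uM ketoconazole.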

[8] = Cell Viability - LYMP2-001 (AID 921; active = well fitted curve in the direction sought with a large enough effect; an effect the other way counts as inactive or inconclusive; note: potency is the fitted concentration of half-maximal effect; nearly all actives have a fitted effect of over 70% in size)
How it was run: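 A lymphoblastoid cell line of human origin was treated with library compounds across a concentration series for 24 hours, and viable cell number was estimated from ATP-driven luciferase light output. Hill modeling gave AC50.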

[9] = MultiTox-Fluor Cytotoxicity Assay - LYMP1-002 - Live Cells (AID 955; active = well fitted curve in the direction sought with a large enough effect; an effect the other way counts as inactive or inconclusive;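 note: potency is the fitted concentration of half-maximal effect; cells exposed to compound for 16 hours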)
How it was run: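 Human lymphoblastoid LYMP1-002 cells, 2500/well, treated 16 h at 37 C in complete medium. Live-cell protease activity via GF-AFC fluorescence (Ex/Em 405/510) after 60 min reagent incubation; AC50 from Hill fits.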

[10] = MultiTox-Fluor Cytotoxicity Assay - LYMP1-002 - Dead Cells (AID 960; active = well fitted curve in the direction sought with a large enough effect; an effect the other way counts as inactive or inconclusive; note: potency is the fitted concentration of half-maximal effect; nearly all actives have a fitted effect of over 60% in size)
How it was run: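 Human lymphoblastoid LYMP1-002 cells, 2500/well, treated 16 h at 37 C; dead-cell protease cleavage of bis-AAF-R110 read by fluorescence (485/520); normalized to DMSO and 15 uM tetraoctylammonium bromide; AC50 from Hill fit.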

[11] = MultiTox-Fluor Cytotoxicity Assay - LYMP1-003 - Dead Cells (AID 961; active = well fitted curve in the direction sought with a large enough effect; an effect the other way counts as inactive or inconclusive; note: potency is the fitted concentration of half-maximal effect; nearly all actives have a fitted effect of over 70% in size)
How it was run: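 Human lymphoblastoid LYMP1-003 cells (2500/well) were treated with compounds for 16 hr at 37 C in complete medium. Dead-cell protease release was read by bis-AAF-R110 fluorescence (Ex/Em 485/520). AC50 came from Hill fits, normalized to DMSO and 15 uM tetraoctylammonium bromide.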

[12] = Cell Viability - LYMP2-003 (AID 965; active = well fitted curve in the direction sought with a large enough effect; an effect the other way counts as inactive or inconclusive;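 note: potency is the fitted concentration of half-maximal effect; cells exposed to compounds for 24 h before reading; nearly all actives have a fitted effect of over 50% in size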)
How it was run: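 qHTS, human lymphoblastoid line, 2500 cells/well, complete medium. 24 h drug, 37 C. ATP-based luminescent readout; Hill-fit AC50.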

[13] = Cell Viability - LYMP2-011 (AID 969; active = well fitted curve in the direction sought with a large enough effect; an effect the other way counts as inactive or inconclusive; note: potency is the fitted concentration of half-maximal effect; nearly all actives have a fitted effect of over 60% in size)
How it was run: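 2500 cells/well in complete medium, compound-treated 24 h at 37 C. Viability read as intracellular ATP by CellTiter-Glo luminescence after 30 min at room temperature. AC50 from Hill fits of qHTS concentration-response data.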

[14] = Cell Viability - LYMP2-013 (AID 970; active = well fitted curve in the direction sought with a large enough effect; an effect the other way counts as inactive or inconclusive; note: potency is the fitted concentration of half-maximal effect; nearly all actives have a fitted effect of over 55% in size)
How it was run: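 Human lymphoblastoid LYMP2-013 cells, 2500/well, treated 24 h at 37 C in complete medium; viability as intracellular ATP by CellTiter-Glo luminescence after 30 min. AC50 from Hill fits of qHTS concentration-response.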

[15] = molecular target: Bile acid receptor (Homo sapiens) (UniProt Q96RI1); assay: qHTS assay for small molecule agonists of farnesoid X receptor signaling (AID 588527); conditions: HEK293T FXR-UAS-bla, beta-lactamase ratio, 16 h; activation: stronger effect = higher value;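 note: series mostly up to about 77 µM; 0% = vehicle basal and 100% = reference agonist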
Bile acid receptor (Homo sapiens), sequence (Q96RI1 whole entry, looked up): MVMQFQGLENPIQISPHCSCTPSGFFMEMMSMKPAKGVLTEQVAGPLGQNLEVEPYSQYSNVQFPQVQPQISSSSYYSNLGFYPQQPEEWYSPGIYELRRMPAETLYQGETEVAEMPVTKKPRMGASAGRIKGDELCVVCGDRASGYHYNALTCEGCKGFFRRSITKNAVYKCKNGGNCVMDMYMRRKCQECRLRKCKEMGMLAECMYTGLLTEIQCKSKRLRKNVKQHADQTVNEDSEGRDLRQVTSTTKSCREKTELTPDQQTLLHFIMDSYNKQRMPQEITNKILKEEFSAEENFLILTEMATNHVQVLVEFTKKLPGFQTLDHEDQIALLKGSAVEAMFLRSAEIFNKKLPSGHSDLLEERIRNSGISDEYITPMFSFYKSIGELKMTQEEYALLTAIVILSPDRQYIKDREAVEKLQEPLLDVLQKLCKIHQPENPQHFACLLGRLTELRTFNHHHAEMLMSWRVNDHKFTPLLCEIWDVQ
How it was run: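 FXR-UAS-bla HEK293T, 10% dialyzed FBS; cpds up to 92 uM titration, 16 h 37 C; CCF4 dye 2 h RT; fluorescence. Normalized to chenodeoxycholic acid 100 uM (100%) and DMSO (0%); Hill fit gives EC50, efficacy.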

[16] = molecular target: Peroxisome proliferator-activated receptor gamma (Homo sapiens) (UniProt P37231); assay: qHTS assay for small molecule antagonists of peroxisome proliferator-activated receptor gamma signaling (AID 588537; active = well fitted inhibition curve with a large enough effect in the signal ratio, with a control signal flat, not every such curve was filed as active; the % refers to the signal ratio;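 note: reporter cells co-stimulated with 50 nM rosiglitazone agonist during compound treatment; % of control where 0% means no effect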)
Peroxisome proliferator-activated receptor gamma (Homo sapiens), sequence (P37231 whole entry, looked up): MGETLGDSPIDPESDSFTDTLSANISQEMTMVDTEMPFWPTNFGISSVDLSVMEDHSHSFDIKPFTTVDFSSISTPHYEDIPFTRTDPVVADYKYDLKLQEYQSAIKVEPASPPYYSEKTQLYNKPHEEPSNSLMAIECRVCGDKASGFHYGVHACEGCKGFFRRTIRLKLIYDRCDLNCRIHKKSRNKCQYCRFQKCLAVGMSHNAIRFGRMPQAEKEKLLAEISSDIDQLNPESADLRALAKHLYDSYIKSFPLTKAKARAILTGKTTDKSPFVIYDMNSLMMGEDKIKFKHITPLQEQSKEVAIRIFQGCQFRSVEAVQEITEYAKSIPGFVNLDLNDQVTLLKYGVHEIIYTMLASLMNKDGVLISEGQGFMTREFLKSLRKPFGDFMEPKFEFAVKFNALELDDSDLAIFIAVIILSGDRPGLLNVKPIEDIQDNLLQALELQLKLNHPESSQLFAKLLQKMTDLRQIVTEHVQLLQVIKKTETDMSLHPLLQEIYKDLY
How it was run: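 We seeded GeneBLAzer HEK293 reporter cells at 3000 per well, allowed 6-6.5 h attachment at 37 C, then co-treated with test compound titrations and 50 nM rosiglitazone overnight (16 h). Inhibition was quantified from 460/530 nm emission ratios.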

[17] = molecular target: Thyroid hormone receptor beta (Homo sapiens) (UniProt P10828); assay: qHTS assay for small molecule antagonists of thyroid hormone receptor beta signaling (AID 588547; active = well fitted inhibition curve with a large enough effect in the signal ratio, with a control signal flat, not every such curve was filed as active; the % refers to the signal ratio;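 note: cells stimulated with 0.4 nM T3 agonist during compound exposure; series mostly up to about 77 µM; % is set by controls: 0 for no effect and ±100 for the full control effect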); conditions: TR-UAS-bla HEK293, beta-lactamase ratio, antagonist mode, 18 h
Thyroid hormone receptor beta (Homo sapiens), sequence (P10828 whole entry, looked up): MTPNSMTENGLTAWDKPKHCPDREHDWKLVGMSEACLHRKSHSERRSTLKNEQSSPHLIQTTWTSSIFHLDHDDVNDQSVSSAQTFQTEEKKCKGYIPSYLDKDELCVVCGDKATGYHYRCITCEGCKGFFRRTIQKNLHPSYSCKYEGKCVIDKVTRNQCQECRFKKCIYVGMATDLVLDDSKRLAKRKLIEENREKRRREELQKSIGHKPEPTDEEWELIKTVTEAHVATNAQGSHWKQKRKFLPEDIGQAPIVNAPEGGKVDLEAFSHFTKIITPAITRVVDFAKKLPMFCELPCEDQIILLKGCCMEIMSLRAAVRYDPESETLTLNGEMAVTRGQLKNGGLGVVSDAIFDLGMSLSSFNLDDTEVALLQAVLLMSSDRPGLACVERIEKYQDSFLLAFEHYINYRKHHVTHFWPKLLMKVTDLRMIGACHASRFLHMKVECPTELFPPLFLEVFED
How it was run: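 TR-UAS-bla GripTite HEK293 cells in 2% charcoal/dextran FBS medium were preincubated 4 h at 37 C, given compound (0.59 nM to 92 uM) plus 0.4 nM T3 (final) for 18 h, then CCF4 for 2 h at RT; Hill fit gave IC50.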

[18] = molecular target: Bile acid receptor (Homo sapiens) (UniProt Q96RI1); assay: qHTS assay for small molecule antagonists of farnesoid X receptor signaling (AID 588526); note: potency is the fitted concentration of half-maximal effect
How it was run: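 Concentration-response titrations were fitted to the Hill equation for half-maximal inhibition and maximal response, with data normalised to 50 uM chenodeoxycholic acid and DMSO control wells. Cells: FXR-UAS-bla HEK293T, dialyzed FBS.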

CC(C)(C#N)N=NC(C)(C)C#N
3.24%: max response [3]
inactive: activation [1] 6.88% | Potency [2] | Potency [4] | Potency [5] | outcome [6]

O=Nc1ccc(Nc2ccccc2)cc1
inactive: Potency [7] | activation [15] 15.6% | Potency [16]
active: Potency [8] 2.51 µM | Potency [9] 6.31 µM | Potency [10] 3.98 µM | Potency [11] 5.01 µM | Potency [12] 7.94 µM | Potency [13] 7.94 µM | Potency [14] 10 µM | Potency [5] 54.5 µM

c1cc[n+]2c(c1)-c1cccc[n+]1CC2
45.8%: max response [3]
active: Potency [5] 8.63 µM
inactive: activation [1] 1.75% | Potency [2] | Potency [4] | Potency [16] | activity change % (negative = inhibition) [17] 10.8%

CCOP(=O)(NC(C)C)Oc1ccc(S(C)=O)c(C)c1 (configuration not stated)
-19.9%: max response [3]
inactive: activation [15] -0.691% | Potency [2] | Potency [4] | activity change % (negative = inhibition) [17] 7.26% | Potency [5] | outcome [6]

COCc1cnc(C2=NC(C)(C(C)C)C(=O)N2)c(C(=O)O)c1 (configuration not stated)
inactive: Potency [18] | activation [15] -0.497% | Potency [2] | Potency [4] | Potency [16] | activity change % (negative = inhibition) [17] -1.58% | outcome [6]
-13.7%: max response [3]

COP(=S)(OC)Oc1ccc([N+](=O)[O-])c(C)c1
inactive: activation [15] 2.17% | activation [1] -13.6% | Potency [16]

Brc1c(Br)c(Br)c(Br)c(Br)c1Br
inactive: activation [1] -0.0722% | Potency [2] | Potency [4] | Potency [16] | outcome [6]
-24.6%: max response [3]

Clc1ccc([C@]2(Cn3cncn3)C[C@H](Br)CO2)c(Cl)c1
inactive: Potency [18] | activation [15] 0.21% and -0.946% | activation [1] -7.37% and -0.86% | Potency [4] | activity change % (negative = inhibition) [17] 0.44% | Potency [5]
7.61% and -41.8%: max response [3]

CCC[CH2][Sn]([CH2]CCC)[CH2]CCC
inactive: activation [15] 6.72% | activation [1] -13.3%

COc1nc(C)nc(NC(=O)NS(=O)(=O)c2ccccc2Cl)n1
inactive: activation [1] -6.7% | Potency [2] | Potency [16] | outcome [6]

C=CC(=O)OCC(CO)(COC(=O)C=C)COC(=O)C=C
active: Potency [8] 3.16 µM | Potency [9] 3.98 µM | Potency [10] 3.16 µM | Potency [11] 7.94 µM | Potency [12] 3.98 µM | Potency [13] 5.01 µM | Potency [14] 5.01 µM | Potency [2] 22.4 µM and 20 µM | Potency [5] 24.3 µM
inactive: Potency [7] | activation [15] 1.06%

O=P(O)(O)CCCl
inactive: Potency [18] | activation [15] 4.97% and -5.97% | Potency [4] | Potency [16] | Potency [5] | outcome [6]
-15.9%: max response [3]

CCCCC(C#N)(Cn1cncn1)c1ccc(Cl)cc1 (configuration not stated)
26.8%: max response [3]
inactive: activation [1] -4.2% and -7.49% | Potency [2] | Potency [4] | activity change % (negative = inhibition) [17] 6.16% and 3.62% | Potency [5]

CCC[CH2][Sn]([CH2]CCC)([O]C(C)=O)[O]C(C)=O
active: Potency [18] 12.6 µM | Potency [5] 30.6 µM
inactive: activation [15] -0.854% | Potency [16] | activity change % (negative = inhibition) [17] -21.2% | outcome [6]

CCOP(OCC)OCC
inactive: Potency [18] | activation [15] -1.35% | outcome [6]

Oc1ccc(C2(c3ccc(O)cc3)c3ccccc3-c3ccccc32)cc1
inactive: activation [1] -14.6%
active: Potency [18] 28.2 µM

COc1cc(Cl)c(OC)cc1Cl
inactive: activation [1] -1.33% | Potency [2] | Potency [16] | activity change % (negative = inhibition) [17] 4.96% | Potency [5]

Cc1c(F)c(F)c(COC(=O)C2C(/C=C(\Cl)C(F)(F)F)C2(C)C)c(F)c1F (configuration not stated)
-17%: max response [3]
inactive: Potency [18] | activation [15] 0.0589% | activation [1] 9.43% | Potency [4] | Potency [16] | activity change % (negative = inhibition) [17] 16.3%

CCCCC(CC)COC(=O)Cl (configuration not stated)
inactive: Potency [18] | activation [15] 1.19% | Potency [2] | activity change % (negative = inhibition) [17] -1.19% | Potency [5] | outcome [6]

Clc1ccc([C@]2(Cn3cncn3)C[C@@H](Br)CO2)c(Cl)c1
inactive: activation [15] -2.66% and -2.04% | activation [1] 7.46% and -5.85% | Potency [2] | activity change % (negative = inhibition) [17] -4.77% and -5.66%

CC(C)(C)C(=O)[C@H](Oc1ccc(Cl)cc1)n1cncn1
inactive: activation [1] -0.211% | Potency [2] | Potency [16] | activity change % (negative = inhibition) [17] -10.2%

CC(C)C(=O)OCC(C)(C)C(OC(=O)C(C)C)C(C)C (configuration not stated)
inactive: activation [1] -2.67% | Potency [2] | Potency [4] | Potency [16] | activity change % (negative = inhibition) [17] 4.21%
-3.86%: max response [3]

COC(=O)c1ccccc1CS(=O)(=O)NC(=O)Nc1nc(OC)cc(OC)n1
inactive: Potency [18] | activation [15] -0.439% | Potency [2] | Potency [4] | Potency [16] | activity change % (negative = inhibition) [17] 15.6% | outcome [6]
-1.25%: max response [3]

COc1ccc(C(O)(c2cncnc2)C2CC2)cc1 (configuration not stated)
inactive: Potency [18] | activation [1] -6.63% | Potency [16] | activity change % (negative = inhibition) [17] -4.75% | Potency [5] | outcome [6]

CCN(CC)C(=O)C(C)Oc1cccc2ccccc12 (configuration not stated)
inactive: Potency [18] | activation [15] -1.49% | Potency [16] | activity change % (negative = inhibition) [17] -8.01% | Potency [5]

COCC(=O)N(c1c(C)cccc1C)[C@H](C)C(=O)OC
inactive: activation [15] 0.109% | Potency [16] | Potency [5]

CN(C)c1nc(=O)n(C2CCCCC2)c(=O)n1C
12.4%: max response [3]
inactive: Potency [18] | activation [15] -1.35% | Potency [4] | Potency [16] | Potency [5] | outcome [6]
